Screening results: PubChem, National Center for Advancing Translational Sciences (NCATS)
Compounds with a hit are over-represented: about 7% of the library has one in this group of screens.
BAZ2B inh = blocks human BAZ2B. Q9UIF8. AlphaScreen BAZ2B-H3K14Ac peptide displacement. Potency, µM (highest dose often 114 µM), without a hit: top-dose activity change, negative = inhibition, most hits filed as inhibitors. 360,000 tested, 4.4% active; also: potency is read from the fitted curve at half-maximal effect; % is scaled to controls: 0 for no effect and ±100 for the full control effect; nearly all actives have a fitted effect of over 60% in size
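AlphaScreen displacement: compounds (up to 110uM) incubated 30 min at room temperature with a preformed 50 nM BAZ2B/50 nM biotinylated H3K14Ac peptide complex in PBS pH 7.4 with Tween-20. Donor and acceptor beads at 10 ug/mL final added, 20 min light-protected before reading.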
HP1b binding inh = blocks HP1-beta chromodomain binding to methylated histone tails. AID 540317. 390,000 tested, 0.56% active. Potency, µM (series often up to 114 µM), for inactives: top-dose activity change, negative = inhibition, most hits filed as inhibitors. AlphaScreen HP1-beta / biotin-H3K9me3 peptide binding; also: potency is read from the fitted curve at half-maximal effect; nearly all actives have a fitted effect of over 70% in size
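Compound inhibition of the preformed complex between 50 nM HP1-beta and 50 nM biotinylated H3K9me3 peptide was read by AlphaScreen. Buffer was PBS pH 7.4 with 0.01% Tween-20. Incubations ran 30 min at room temperature, with 10 ug/mL donor/acceptor beads.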
PI5P4K alpha inh = inhibitors of human PI5P4K alpha. P48426. PI5P4Kalpha enzyme, ADP-Glo luminescence, 60 min; active compounds read low. max response, %. 330,000 tested, 1.2% active. AID 652105; active = max response of -50% or lower; inconclusive = between -30% and -50%; inactive = -30% or higher; also: value at the top dose of about 77 µM; % is scaled to controls: 0 for no effect and ±100 for the full control effect
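Human PI5P4Kalpha with substrate in 0.038 M HEPES pH 7.4, 0.28 mM EGTA, 0.1% CHAPS, 5% DMSO; reaction started with 5 microM ATP (final), 60 min at room temperature. ADP formed read by ADP-Glo luminescence.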
JMJD2A Tudor inh = blocks the human JMJD2A Tudor domain; AlphaScreen JMJD2A-Tudor / H3K4me3 peptide binding; Potency, µM (highest dose often 114 µM), for inactives: at the top dose activity change, negative = inhibition, hits mostly inhibitors; 390,000 tested, 4.4% active; AID 504339; also: potency is read from the fitted curve at half-maximal effect; % is scaled to controls: 0 for no effect and ±100 for the full control effect; nearly all actives have a fitted effect of over 50% in size
PLK1 PBD inh = inhibitors of human PLK1 polo-box domain binding | Plk1 PBD binding of FITC phosphopeptide, fluorescence polarization | Potency, µM, inactives show max response, negative = inhibition, usual class: inhibitors | 360,000 tested, 2.8% active; also: potency is read from the fitted curve at half-maximal effect; series mostly up to about 57 µM; % is scaled to controls: 0 for no effect and ±100 for the full control effect; nearly all actives have a fitted effect of over 65% in size
Target sequence (P53350 whole entry, looked up, the tested form may be a part): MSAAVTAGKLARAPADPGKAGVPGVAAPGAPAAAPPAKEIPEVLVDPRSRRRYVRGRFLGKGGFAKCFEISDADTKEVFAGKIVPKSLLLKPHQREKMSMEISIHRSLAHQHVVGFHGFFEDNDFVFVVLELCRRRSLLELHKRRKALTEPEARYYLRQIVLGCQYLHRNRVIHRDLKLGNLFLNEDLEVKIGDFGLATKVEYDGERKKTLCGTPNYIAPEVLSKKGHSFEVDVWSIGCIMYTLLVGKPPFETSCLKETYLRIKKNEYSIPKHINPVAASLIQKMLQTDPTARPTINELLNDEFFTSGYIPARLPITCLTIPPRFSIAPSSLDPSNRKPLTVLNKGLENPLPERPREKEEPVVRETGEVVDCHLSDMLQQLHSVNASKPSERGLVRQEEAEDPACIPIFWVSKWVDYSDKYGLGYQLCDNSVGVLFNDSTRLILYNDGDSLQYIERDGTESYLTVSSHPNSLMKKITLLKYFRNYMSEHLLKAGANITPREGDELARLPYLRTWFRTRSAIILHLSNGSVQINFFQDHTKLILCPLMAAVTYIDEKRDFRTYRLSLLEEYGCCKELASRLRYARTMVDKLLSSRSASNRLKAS
GCN5L2 inh = blocks human GCN5L2 histone acetyltransferase. AID 504327. 390,000 tested, 0.21% active. GCN5L2 HAT assay, ThioGlo1 CoA-SH fluorescence. Potency, µM (series often up to 58.9 µM), for inactives: at the top dose activity change, negative = inhibition, actives largely listed as inhibitors; also: potency is read from the fitted curve at half-maximal effect; % is scaled to controls: 0 for no effect and ±100 for the full control effect
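Compounds, pin-transferred from DMSO stocks, meet 20nM GCN5L2 for 15 min before the reaction begins with H3(1-25) peptide (75uM) and acetyl-CoA (70uM). Thiol-reactive ThioGlo1 reports CoA release over 20 min at room temperature.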
* hit, by the source's call; ? = inconclusive; / = no result given; [ ] = remark or other dose. Unless noted, calls follow the shape of the dose curve; as a rule, active = well fitted curve in the direction sought with a large enough effect; inconclusive = small, poorly fitted or top-dose-only effect, or another doubt; inactive = no such curve, though single readings can be large; an effect the other way counts as inactive or inconclusive.

SMILES | BAZ2B inh | HP1b binding inh | PI5P4K alpha inh | JMJD2A Tudor inh | PLK1 PBD inh | GCN5L2 inh
CCNc1nc(NC(C)C)nc(Oc2ccc(/C=N/O)cc2)n1 | 9% | ? | -11 | ? | 4.7µM* | 2%
Cc1ccc(CNC(=O)C2CCCN(S(=O)(=O)c3cccc4nsnc34)C2)cc1 (configuration not stated) | / | 37% | / | -7% | / | 2%
Cc1[nH]c2ccccc2c1C(=O)COC(=O)C1CC(=O)N(Cc2ccco2)C1 (configuration not stated) | -38% | 5% | -3 | -27% | -15% | -1%
CCNc1nc(NC(N)=S)nc(NC(C)(C)C)n1 | 1% | ? | -4 | -5% | 27µM* | -6%
Cn1c(O)c(N=Nc2ccccc2)c2ccccc21 | -8% | 1% | 3 | -11% | ? | 20%
S=c1[nH]nc(-c2ccc(Cl)cc2Cl)n1-c1ccccc1 | -28% | 28% | 2 | -13% | -22% | -7%
CCCOc1ccc(C(=O)CCC(=O)Nc2ccc(N3CCN(C)CC3)cc2)cc1 | 50µM* | -21% | 1 | 56µM* | 4% | -4%
O=C(Oc1c(Br)cc([N+](=O)[O-])cc1Br)c1cccnc1 | ? | -36% | -15 | ? | 19µM* | -7%
COCCCn1c(=O)cc(C)[nH]c1=S | 1% | 49% | 4 | 4% | 0% | -6%
Oc1ccccc1Nc1nc(NCc2ccccc2)c2ccccc2n1 | 25µM* | -34% | -14 | ? | -10% | -6%
Nc1n[nH]c(N)c1N=Nc1ccc(Cl)cc1 | 45µM* | -33% | 14 | 35µM* | -4% | -7%
COc1cc(OC)c(OC)cc1CN1CCc2nc(Nc3ccc4c(c3)OCCO4)ncc2C1 | 45µM* | -13% | / | 56µM* | / | -1%
O=C(CNCc1ccc(Cl)cc1)NCc1ccco1 | 50µM* | ? | 0 | 79µM* | -7% | -3%
O=[N+]([O-])c1ccc(C2CCCC/C2=N/O)c([N+](=O)[O-])c1 (configuration not stated) | -15% | 13% | 0 | 0% | 0% | -2%
Cc1[nH]c2ccc(F)cc2c1CCN(Cc1cccnc1)C(=S)Nc1cccc(F)c1 | 32µM* | 0% | -7 | ? | -1% | 1%
O=C(NC1CCCCC1)c1nc(C2CCNCC2)oc1-c1ccccc1 | / | / | -1 | / | 1% | /
CSc1ccc(Cc2ccc(Cl)cc2Cl)nn1 | 8% | 32% | 1 | 19% | -8% | -14%
COc1ccc(CCNCC(O)COc2cccc(C(C)=O)c2)cc1OC (configuration not stated) | 71µM* | ? | -1 | 25µM* | -16% | -1%
O=C(CCNS(=O)(=O)c1ccccc1C(F)(F)F)NCCCN1CCOCC1 | / | 11% | 3 | -10% | -7% | 3%
CCOC(=O)c1c(NC(=O)c2cc(-c3ccc(Cl)s3)nc3ccccc23)sc(C(N)=O)c1C | -1% | 38% | -29 | -8% | -10% | 34%
Nn1c(Cc2ccccc2F)n[nH]c1=S | -22% | 24% | -1 | 3.2µM* | -8% | -7%
COc1ccc(S(=O)(=O)Nc2cc(Sc3ncn[nH]3)c(O)c3ccccc23)cc1 | 45µM* | ? | / | 5.6µM* | / | ?
Cc1nn(C)c(C)c1CN(C)C(=O)CCCC(=O)O | 6% | 1% | 3 | 50µM* | -7% | 2%
